Unmarked numbers belong to inactive results.
Each molecule was assayed on Vero E6 infected with SARS-CoV-2 (assay: inhibition of SARS-CoV-2 cytopathic effect; higher = more antiviral protection, active = above 15). Conditions: 10000 nM; 48 h.
With `O=C1OC(CN2CCOCC2)CN1/N=C/c1ccc([N+](=O)[O-])o1` (stereo not drawn) [furaltadone] the “inhibition of SARS-CoV-2 cytopathic effect” value (shortened to “inhibition”) was -6.1%.
With `CCN(CC)c1ccc(/C=N/NC(=O)c2ccc(O)cc2)cc1` the “inhibition” value was 0.11%.
`Oc1cc(O)c2c(c1)O[C@H](c1ccc(O)c(O)c1)[C@@H](O)C2` [cianidanol] was tested, and the “inhibition” value was -2.3%.
For `NS(=O)(=O)c1ccc2c(c1)C1C=CCC1C(c1ccc(Br)cc1)N2` (stereo not drawn), the “inhibition” value was -0.61%.
In the case of `c1nc(CC2CCNCC2)c[nH]1` [immepip], the “inhibition” value is reported as 0.13%.
`CCN(Cc1ccncc1)C(=O)C(CO)c1ccccc1` (stereo not drawn) [tropicamide] was tested, and the “inhibition” value was -2.47%.
With `O=C(/C=C\n1cnc(-c2cc(C(F)(F)F)cc(C(F)(F)F)c2)n1)NNc1cnccn1` [selinexor] the “inhibition” value was -8.85%.
`CON` [methoxyamine] was tested, and the “inhibition” value was -0.96%.
For `CC1C(=O)OC2C(O)C34C5CC(C(C)(C)C)C36C(OC(=O)C6O)OC4(C(=O)O5)C12O` (stereo not drawn) [ginkgolide-B], the “inhibition” value was 0.1%.
With `O=C(Nc1c(-c2cccs2)nc2ccccn12)c1ccc(Cl)cc1` the “inhibition” value was 9.03%.
For `C[C@H](c1ccc(F)cc1CCCC(=O)O)N(c1cc(F)ccc1F)S(=O)(=O)c1ccc(Cl)cc1`, the “inhibition” value was -5.49%.
`C[C@]12CC[C@@H]3c4ccc(O)cc4CC[C@H]3[C@@H]1CC[C@@H]2OC(=O)CCC1CCCC1` [estradiol-cypionate] was tested, and the “inhibition” value was 1.69%.
In the case of `CCOC(=O)c1c(C)[nH]c2ccc3c(c12)CN1CCc2cc(OC)ccc2C1O3` (stereo not drawn), the “inhibition” value is reported as 24.1% (active).

From the supplement of paper PMC13380429
